Reference: PubChem BioAssay (Tox21)
Values joined by “and” are separate entries in the source; they are usually repeats but may differ in a detail not shown here. Identical values can stand only once. Records with an inconclusive call do not appear. More than one record can exist for a structure, and the calls need not agree. Active and inactive are the calls of the source. Unless noted, calls follow the shape of the dose curve; as a rule, active = well fitted curve in the direction sought with a large enough effect in the repeat runs; inconclusive = weak or mixed curves; inactive = no such curve, though single readings can be large; an effect the other way counts as inactive or inconclusive.

What was measured:
[1] = qHTS assay for small molecule agonists of the p53 signaling pathway (AID 651631; calls by dose curve; also: nearly all actives have a fitted effect of over 15% in size; also: potency is read from the fitted curve at half-maximal effect)
Summary of the method: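 We treat p53RE-bla HCT-116 cells with compounds for 16 h at 37 °C, add LiveBLAzer B/G FRET substrate for 2 h at room temperature, and measure fluorescence intensity.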

[2] = qHTS assay for small molecules that induce genotoxicity in human embryonic kidney cells expressing luciferase-tagged ATAD5 (AID 651632); also: nearly all actives have a fitted effect of over 15% in size; also: potency is read from the fitted curve at half-maximal effect
Summary of the method: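 Cells were seeded at 2,000 per well, dosed with compound, and incubated 16 hr at 37C in 5% CO2. Luciferase activity was then quantified after a 30 min room-temperature incubation with Amplite.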

[3] = qHTS assay for small molecule agonists of the p53 signaling pathway - cell viability (AID 651633; calls by dose curve; also: nearly all actives have a fitted effect of over 30% in size; also: potency is read from the fitted curve at half-maximal effect)
Summary of the method: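 p53RE-bla cells, seeded at 4,000 per well and rested 5 h at 37 C/5% CO2, received compounds in DMSO for 16 h at 37 C. CellTiter-Glo was then added, and luminescence was read after 30 min at room temperature to gauge cytotoxicity.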

[4] = qHTS assay for small molecules that induce genotoxicity in human embryonic kidney cells expressing luciferase-tagged ATAD5 - cell viability (AID 651634; calls by dose curve; also: nearly all actives have a fitted effect of over 25% in size; also: potency is read from the fitted curve at half-maximal effect)
Summary of the method: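 Cells (HEK293T, luciferase-tagged ATAD5) are seeded at 2,000 per well, dosed with compound or DMSO vehicle, and incubated 15.5 hr at 37C and 5% CO2. CellTiter-Fluor is added for 30 min before fluorescence is measured.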

[5] = qHTS assay for small molecule disruptors of the mitochondrial membrane potential - cell viability (AID 720634; calls by dose curve; also: nearly all actives have a fitted effect of over 20% in size; also: potency is read from the fitted curve at half-maximal effect)
Summary of the method: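 Cytotoxicity was measured by ATP quantitation in HepG2 wells that had first been treated with compound for 1 hr and stained with m-MPI dye; CellTiter-Glo incubation was 30 min at room temperature.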

[6] = qHTS assay for small molecule disruptors of the mitochondrial membrane potential (AID 720635); also: potency is read from the fitted curve at half-maximal effect
Summary of the method: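 HepG2 cells (2,000/well) attached overnight at 37C, then took compound for 1 hr at 37C, 5% CO2. Mito-MPS dye was added for 30 min; fluorescence was read at 490/535 nm (monomers) and 540/590 nm (aggregates).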

[7] = qHTS assay to test for compound auto fluorescence at 590 nm (red) in HepG2 cells (AID 720674)
Summary of the method: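 Intrinsic compound fluorescence in the red window (Ex/Em 540/590 nm) is measured in attached HepG2 cells exposed for 1 hr, DMSO vehicle as baseline, benchmarked to Rose Bengal sodium.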

[8] = qHTS assay to test for compound auto fluorescence at 535 nm (green) in HepG2 cells (AID 720675)
[9] = qHTS assay to test for compound auto fluorescence at 460 nm (blue) in HEK293 cells (AID 720678)
Summary of the method: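 Blue read-out at excitation 405 nm and emission 460 nm follows overnight compound exposure of HEK293 cells at 37C in 5% CO2. Activity is given as auto fluorescence equivalency to triamterene.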

[10] = qHTS assay to test for compound auto fluorescence at 590 nm (red) in HEK293 cells (AID 720679)
Summary of the method: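 Red channel, Ex/Em 540/590nm; signal expressed as equivalency to Rose Bengal sodium. HEK293, 2,000 cells/well, 10% dialyzed FBS; 23 nL compound pinned after 4-5 hr attachment; overnight 37C/5% CO2 before reading.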

[11] = qHTS assay to test for compound auto fluorescence at 460 nm (blue) in HEK293 cell free culture (AID 720681)
Summary of the method: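 Test compounds were pinned into cell-free culture medium (DMEM with 10% FBS) and fluorescence was read directly at Ex/Em 405/460 nm. Signals were expressed as fluorescence equivalents of triamterene, with DMSO vehicle as control.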

[12] = qHTS assay to test for compound auto fluorescence at 535 nm (green) in HEK293 cell free culture (AID 720682)
Summary of the method: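 Green-channel intensity (Ex/Em 485/535 nm) was recorded from compound-treated wells containing only DMEM with 10% FBS. Fluorescein provided the equivalency standard.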

[13] = qHTS assay to test for compound auto fluorescence at 590 nm (red) in HEK293 cell free culture (AID 720683)
Summary of the method: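 Tox21 10K library compounds were pinned into cell-free DMEM with 10% FBS and fluorescence was read at excitation 540 nm. Activity is expressed as Rose Bengal sodium equivalency.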

[14] = qHTS assay to test for compound auto fluorescence at 590 nm (red) in HepG2 cell free culture (AID 720684)
Summary of the method: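 Readout: intrinsic compound fluorescence at 590 nm emission after 540 nm excitation, scaled to Rose Bengal sodium. Matrix was cell-free MEM with 10% FBS; DMSO vehicle wells served as control.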

[15] = qHTS assay to test for compound auto fluorescence at 460 nm (blue) in HepG2 cell free culture (AID 720685)
Summary of the method: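 Cell-free plates of MEM plus 10% FBS received 23 nL compound or DMSO vehicle; blue-channel (405/460 nm) intensity scored against triamterene as reference fluorophore.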

[16] = qHTS assay to test for compound auto fluorescence at 535 nm (green) in HepG2 cell free culture (AID 720686)
[17] = qHTS assay to test for compound auto fluorescence at 460 nm (blue) in HepG2 cells (AID 720687)
Summary of the method: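 Cells (2,000/well in MEM with 10% FBS) attached overnight at 37 C, then were exposed to compound or DMSO for 1 hr at 37 C, 5% CO2. Fluorescence read at Ex/Em 405/460 nm, expressed as triamterene-equivalent signal.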

[18] = target: Glucocorticoid receptor (Homo sapiens) (UniProt P04150); assay: qHTS assay to identify small molecule agonists of the glucocorticoid receptor (GR) signaling pathway (AID 720691; active = well fitted activation curve with a large enough effect in the signal ratio in the repeat runs, not every such curve was filed as active; the % refers to the signal ratio)
Summary of the method: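 Steps: seed GR-bla HeLa cells, incubate 4 h at 37 C/5% CO2; pin-transfer DMSO-dissolved compounds; incubate 18 h at 37 C; add LiveBLAzer B/G FRET substrate; after 2 h at room temperature, measure fluorescence.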

[19] = target: Glucocorticoid receptor (Homo sapiens) (UniProt P04150); assay: qHTS assay to identify small molecule antagonists of the glucocorticoid receptor (GR) signaling pathway (AID 720692; active = well fitted inhibition curve with a large enough effect in the signal ratio in the repeat runs, not every such curve was filed as active; the % refers to the signal ratio; also: potency is read from the fitted curve at half-maximal effect)
Summary of the method: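 Antagonism was scored as loss of dexamethasone-driven (5 nM final) reporter signal in HeLa cells bearing a glucocorticoid response element–beta-lactamase construct, after 18 h compound exposure at 37 C and 2 h FRET substrate loading.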

[20] = qHTS assay to test for compound auto fluorescence at 535 nm (green) in HEK293 cells (AID 720680)

Measured: Potency

Glucocorticoid receptor (Homo sapiens), sequence (P04150 whole entry, looked up): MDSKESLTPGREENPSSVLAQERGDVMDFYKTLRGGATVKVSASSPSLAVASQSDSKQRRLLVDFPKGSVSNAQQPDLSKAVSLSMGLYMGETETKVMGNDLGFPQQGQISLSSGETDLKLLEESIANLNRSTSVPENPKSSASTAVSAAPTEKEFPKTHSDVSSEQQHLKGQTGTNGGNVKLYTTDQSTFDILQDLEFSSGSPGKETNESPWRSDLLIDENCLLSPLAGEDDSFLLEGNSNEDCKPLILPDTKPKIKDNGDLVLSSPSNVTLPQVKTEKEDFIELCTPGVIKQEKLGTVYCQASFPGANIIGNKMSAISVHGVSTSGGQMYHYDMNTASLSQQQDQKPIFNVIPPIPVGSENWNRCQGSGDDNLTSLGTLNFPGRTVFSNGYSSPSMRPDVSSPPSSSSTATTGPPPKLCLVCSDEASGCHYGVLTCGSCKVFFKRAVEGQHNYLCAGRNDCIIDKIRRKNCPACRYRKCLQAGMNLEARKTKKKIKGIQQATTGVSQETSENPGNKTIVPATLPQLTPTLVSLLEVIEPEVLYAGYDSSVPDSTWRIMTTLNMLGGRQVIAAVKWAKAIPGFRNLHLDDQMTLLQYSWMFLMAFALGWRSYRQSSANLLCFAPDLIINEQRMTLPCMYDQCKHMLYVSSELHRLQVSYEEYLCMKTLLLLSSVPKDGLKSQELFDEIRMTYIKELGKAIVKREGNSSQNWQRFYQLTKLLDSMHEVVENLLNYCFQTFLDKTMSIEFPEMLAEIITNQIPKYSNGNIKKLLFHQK

CCCCC(CC)COP(=O)(OCC(CC)CCCC)OCC(CC)CCCC (stereo not given)
inactive: [1] | [2] | [3] | [4] | [5] | [6] | [7] | [8] | [9] | [10] | [11] | [12] | [13] | [14] | [15] | [16] | [17] | [18] | [19]

Cc1ccc(C)c(O)c1C
inactive: [1] | [2] | [3] | [4] | [5] | [6] | [8] | [9] | [11] | [12] | [13] | [14] | [15] | [16] | [17] | [18] | [19]

CC(=O)Oc1ccccc1C(=O)Nc1ncc([N+](=O)[O-])s1
9.44 µM (active) and inactive: [3]
active: [1] 5.96 µM | [2] 1.33 µM | [4] 18.8 µM and 22.1 µM | [5] 556 nM
inactive: [7] | [9] | [10] | [20] | [11] | [14] | [15] | [16] | [17]

Nc1ccc(Cl)cc1Cl
inactive: [1] | [2] | [3] | [4] | [5] | [7] | [8] | [9] | [10] | [20] | [11] | [12] | [14] | [15] | [16] | [17] | [18] | [19]

Nc1ncn([C@@H]2O[C@H](CO)[C@@H](O)[C@H]2O)c(=O)n1
active: [1] 2.11 µM and 4.86 µM | [4] 750 nM and 1.37 µM | [19] 3.01 µM and 1.74 µM
668 nM (active) and inactive: [3]
inactive: [2] | [5] | [7] | [8] | [9] | [10] | [20] | [11] | [12] | [13] | [14] | [15] | [16] | [17] | [18]

COc1ccc(C(=O)CC(=O)c2ccc(C(C)(C)C)cc2)cc1
inactive and 18.5 µM (active): [5]
inactive and 16.5 µM (active): [6]
inactive: [1] | [2] | [3] | [4] | [7] | [9] | [10] | [20] | [11] | [12] | [14] | [15] | [16] | [17] | [18] | [19]

COc1ccc(OC)c(C(O)CNC(=O)CN)c1 (stereo not given)
inactive: [1] | [2] | [3] | [4] | [5] | [7] | [8] | [9] | [11] | [12] | [13] | [14] | [15] | [16] | [17] | [18] | [19]

OC1CCCCCCCCCCC1
active: [6] 55 µM and 54.5 µM
inactive: [1] | [2] | [3] | [4] | [5] | [7] | [8] | [9] | [20] | [11] | [12] | [13] | [14] | [15] | [16] | [17] | [18] | [19]

CN1C(C(=O)Nc2ccccn2)=C(O)c2ccccc2S1(=O)=O
inactive: [1] | [2] | [3] | [4] | [5] | [8] | [9] | [10] | [20] | [11] | [12] | [13] | [14] | [15] | [16] | [17] | [18] | [19]
active: [6] 5.69 µM and 4.9 µM

CC(=O)CC/C=C(\C)CCC=C(C)C
inactive: [1] | [2] | [3] | [4] | [5] | [6] | [8] | [9] | [20] | [11] | [12] | [13] | [14] | [15] | [16] | [17]

CC(C)OC=O
inactive: [1] | [2] | [3] | [4] | [5] | [7] | [8] | [9] | [10] | [20] | [11] | [12] | [14] | [15] | [16] | [17] | [18] | [19]

CC(CCC(=O)O)(c1ccc(O)cc1)c1ccc(O)cc1
inactive: [1] | [2] | [3] | [4] | [5] | [6] | [7] | [8] | [9] | [11] | [12] | [14] | [15] | [16] | [17] | [18] | [19]

O=C=Nc1ccc(Cc2ccc(N=C=O)cc2)cc1
inactive: [1] | [2] | [3] | [4] | [5] | [8] | [9] | [10] | [20] | [11] | [12] | [13] | [14] | [15] | [16] | [17] | [18] | [19]

O=C(Nc1ccc(Cl)cc1)Nc1ccc(Cl)c(Cl)c1
inactive: [2] | [3] | [7] | [9] | [10] | [11] | [12] | [13] | [14] | [15] | [16] | [17]
active: [1] 7.5 µM and 5.42 µM and 15.4 µM | [4] 9.44 µM | [5] 1930 nM | [6] 150 nM and 68.2 nM and 86.3 nM
